According to PubChem BioAssay AID1159580 (chemical genetic matrix, 2015):
Out of some 5,500 compounds screened, about 2,000 (36%) were called active. Another 18% or so got no clear call; they are omitted. The list shows a part of the results. Unmarked numbers belong to inactive results. No stated cut-off is given here; in the data, active means normalized growth mostly below about 0.91 (no sharp cut-off); inconclusive means no clear call, values can overlap the other calls; inactive means mostly above about 0.92.

Assay: chemical genetic growth profiling, strain panel (AID 1159580);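 further: tested at 20 µM; growth read once vehicle control cultures reached saturation at 30 °C; 1 = growth at the plate median or of vehicle wells; lower values mean less growth of the strain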
Conditions: growth OD

COc1cc2occ(-c3ccccc3)c(=O)c2c(OC)c1C
normalized growth (S. cerevisiae deletion strains, locus YJR043C, strain POL32, hits give low values): 0.937
normalized growth (S. cerevisiae deletion strains, locus YJR075W, strain HOC1, hits give low values): 0.908
normalized growth (S. cerevisiae deletion strains, locus YKL009W, strain mrt4, hits give low values): 0.941
normalized growth (S. cerevisiae deletion strains, locus YKL068W, hits give low values): 0.965
normalized growth (S. cerevisiae deletion strains, locus YKL085W, strain MDH1 (second series), hits give low values): 0.952
normalized growth (S. cerevisiae deletion strains, locus YKL085W, strain MDH1, hits give low values): 0.952
normalized growth (S. cerevisiae deletion strains, locus YKL160W, strain elf1, hits give low values): 0.969
normalized growth (S. cerevisiae deletion strains, locus YKL190W, strain CNB1, hits give low values): 0.961
normalized growth (S. cerevisiae deletion strains, locus YKR001C, strain vps1, hits give low values): 0.855 (active)
normalized growth (S. cerevisiae deletion strains, locus YKR026C, strain gcn3, hits give low values): 0.973
normalized growth (S. cerevisiae deletion strains, locus YKR091W, strain srl3, hits give low values): 0.976
normalized growth (S. cerevisiae deletion strains, locus YLL001W, strain dnm1, hits give low values): 0.98
normalized growth (S. cerevisiae deletion strains, locus YLL026W, hits give low values): 0.971
normalized growth (S. cerevisiae deletion strains, locus YLL041C, strain sdh2, hits give low values): 0.976
normalized growth (S. cerevisiae deletion strains, locus YLR027C, strain aat2, hits give low values): 0.979
normalized growth (S. cerevisiae deletion strains, locus YLR039C, strain RIC1, hits give low values): 0.763
normalized growth (S. cerevisiae deletion strains, locus YLR058C, strain SHM2, hits give low values): 0.951
normalized growth (S. cerevisiae deletion strains, locus YLR102C, strain apc9, hits give low values): 0.96
normalized growth (S. cerevisiae deletion strains, locus YLR221C, strain rsa3, hits give low values): 0.979
normalized growth (S. cerevisiae deletion strains, locus YLR258W, strain gsy2, hits give low values): 0.97
normalized growth (S. cerevisiae deletion strains, locus YLR262C, strain YPT6 (second series), hits give low values): 0.766 (active)
normalized growth (S. cerevisiae deletion strains, locus YLR262C, strain YPT6, hits give low values): 0.725
normalized growth (S. cerevisiae deletion strains, locus YLR268W, strain sec22, hits give low values): 0.873 (active)
normalized growth (S. cerevisiae deletion strains, locus YLR320W, strain mms22, hits give low values): 0.902
normalized growth (S. cerevisiae deletion strains, locus YLR330W, strain CHS5, hits give low values): 0.957
normalized growth (S. cerevisiae deletion strains, locus YLR342W, strain FKS1 (second series), hits give low values): 0.714 (active)
normalized growth (S. cerevisiae deletion strains, locus YLR342W, strain FKS1, hits give low values): 0.968
normalized growth (S. cerevisiae deletion strains, locus YLR357W, strain rsc2, hits give low values): 0.97
normalized growth (S. cerevisiae deletion strains, locus YLR370C, strain arc18, hits give low values): 0.962
normalized growth (S. cerevisiae deletion strains, locus YLR371W, strain rom2, hits give low values): 0.923
normalized growth (S. cerevisiae deletion strains, locus YLR384C, strain iki3, hits give low values): 0.976
normalized growth (S. cerevisiae deletion strains, locus YLR418C, strain cdc73, hits give low values): 0.788 (active)
normalized growth (S. cerevisiae deletion strains, locus YML016C, strain PPZ1, hits give low values): 0.956
normalized growth (S. cerevisiae deletion strains, locus YML032C, strain rad52, hits give low values): 0.898 (active)
normalized growth (S. cerevisiae deletion strains, locus YML120C, strain ndi1, hits give low values): 0.951
normalized growth (S. cerevisiae deletion strains, locus YML124C, strain tub3, hits give low values): 0.942
normalized growth (S. cerevisiae deletion strains, locus YMR058W, strain fet3, hits give low values): 0.97
normalized growth (S. cerevisiae deletion strains, locus YMR078C, strain ctf18, hits give low values): 0.927
normalized growth (S. cerevisiae deletion strains, locus YMR125W, strain sto1, hits give low values): 1
normalized growth (S. cerevisiae deletion strains, locus YMR129W, hits give low values): 0.981
normalized growth (S. cerevisiae deletion strains, locus YMR205C, strain PFK2, hits give low values): 0.932
normalized growth (S. cerevisiae deletion strains, locus YMR223W, strain ubp8, hits give low values): 0.885 (active)
normalized growth (S. cerevisiae deletion strains, locus YMR231W, strain pep5, hits give low values): 0.998
normalized growth (S. cerevisiae deletion strains, locus YMR263W, strain SAP30, hits give low values): 0.926
normalized growth (S. cerevisiae deletion strains, locus YMR307W, strain GAS1, hits give low values): 0.665
normalized growth (S. cerevisiae deletion strains, locus YNL067W, strain RPL9B, hits give low values): 0.95
normalized growth (S. cerevisiae deletion strains, locus YNL071W, strain lat1, hits give low values): 0.819 (active)
normalized growth (S. cerevisiae deletion strains, locus YNL128W, strain TEP1, hits give low values): 0.963
normalized growth (S. cerevisiae deletion strains, locus YNL153C, strain GIM3, hits give low values): 0.991
normalized growth (S. cerevisiae deletion strains, locus YNL209W, strain ssb2, hits give low values): 0.988
normalized growth (S. cerevisiae deletion strains, locus YNL233W, strain BNI4, hits give low values): 0.908
normalized growth (S. cerevisiae deletion strains, locus YNL248C, strain rpa49, hits give low values): 0.98
normalized growth (S. cerevisiae deletion strains, locus YNL250W, strain rad50, hits give low values): 0.956
normalized growth (S. cerevisiae deletion strains, locus YNL271C, strain bni1, hits give low values): 0.937
normalized growth (S. cerevisiae deletion strains, locus YNL298W, strain CLA4, hits give low values): 0.946
normalized growth (S. cerevisiae deletion strains, locus YNL307C, strain MCK1, hits give low values): 0.664 (active)
normalized growth (S. cerevisiae deletion strains, locus YNL322C, strain KRE1 (second series), hits give low values): 0.991
normalized growth (S. cerevisiae deletion strains, locus YNL322C, strain KRE1, hits give low values): 0.965
normalized growth (S. cerevisiae deletion strains, locus YNR049C, strain mso1, hits give low values): 0.985
normalized growth (S. cerevisiae deletion strains, locus YNR052C, strain pop2, hits give low values): 0.933
normalized growth (S. cerevisiae deletion strains, locus YOL006C, strain TOP1, hits give low values): 0.787
normalized growth (S. cerevisiae deletion strains, locus YOL012C, strain htz1): 0.865
normalized growth (S. cerevisiae deletion strains, locus YOL147C, strain pex11, hits give low values): 0.923 (active)
normalized growth (S. cerevisiae deletion strains, locus YOR001W, strain rrp6, hits give low values): 1
normalized growth (S. cerevisiae deletion strains, locus YOR061W, strain CKA2, hits give low values): 0.96
normalized growth (S. cerevisiae deletion strains, locus YOR069W, strain VPS5, hits give low values): 0.968
normalized growth (S. cerevisiae deletion strains, locus YOR070C, strain gyp1, hits give low values): 0.982
normalized growth (S. cerevisiae deletion strains, locus YOR080W, strain dia2, hits give low values): 1
normalized growth (S. cerevisiae deletion strains, locus YOR083W, strain WHI5, hits give low values): 0.965
normalized growth (S. cerevisiae deletion strains, locus YOR106W, strain vam3, hits give low values): 0.953
normalized growth (S. cerevisiae deletion strains, locus YOR136W, strain idh2, hits give low values): 0.952
normalized growth (S. cerevisiae deletion strains, locus YOR144C, strain elg1, hits give low values): 0.946
normalized growth (S. cerevisiae deletion strains, locus YOR184W, strain ser1, hits give low values): 0.742 (active)
normalized growth (S. cerevisiae deletion strains, locus YOR265W, strain rbl2, hits give low values): 0.962
normalized growth (S. cerevisiae deletion strains, locus YOR270C, strain vph1, hits give low values): 0.801
normalized growth (S. cerevisiae deletion strains, locus YOR290C, strain snf2, hits give low values): 0.919
normalized growth (S. cerevisiae deletion strains, locus YOR316C, strain cot1, hits give low values): 0.937
normalized growth (S. cerevisiae deletion strains, locus YPL051W, strain arl3, hits give low values): 0.942
normalized growth (S. cerevisiae deletion strains, locus YPL055C, strain LGE1, hits give low values): 0.888
normalized growth (S. cerevisiae deletion strains, locus YPL078C, strain atp4, hits give low values): 0.956
normalized growth (S. cerevisiae deletion strains, locus YPL106C, strain sse1, hits give low values): 0.993
normalized growth (S. cerevisiae deletion strains, locus YPL240C, strain hsp82, hits give low values): 0.969
normalized growth (S. cerevisiae deletion strains, locus YPL241C, strain CIN2, hits give low values): 0.959
normalized growth (S. cerevisiae deletion strains, locus YPR119W, strain clb2, hits give low values): 0.959
normalized growth (S. cerevisiae deletion strains, locus YPR141C, strain kar3, hits give low values): 0.944
normalized growth (S. cerevisiae deletion strains, locus YPR163C, strain tif3, hits give low values): 0.937
normalized growth (S. cerevisiae deletion strains, locus YPR167C, strain met16, hits give low values): 0.942
normalized growth (S. cerevisiae deletion strains, strain wtn01, hits give low values): 0.916
normalized growth (S. cerevisiae strains, strain wild type, hits give low values): 0.928
